Assay outcomes deposited in PubChem by National Center for Advancing Translational Sciences (NCATS).
Hits are enriched below; roughly 5.9% of the tested compounds scored in any of these assays.
KB-3-1 tox: kills parental KB-3-1 adenocarcinoma cells; AID 1347075; KB-3-1 viability, CellTiter-Glo ATP luminescence, 72 h; actives 1.4% (n = 400,000); Potency, µM (titrated, usually from 46.1 µM), usual class: cytotoxic; note: % is set by controls: 0 for no effect and ±100 for the full control effect; nearly all actives have a fitted effect of over 60% in size
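Here the drug-naive KB-3-1 line serves as comparator for MDR sub-line selectivity; cells received compound titrations, 72 h at 37 °C, then CellTiter-Glo readout.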
TGFb SMAD3 inh: inhibitors of TGF-b signaling | HepG2 CAGA-GFP TGF-b/SMAD3 reporter, GFP fluorescence, 18 h; TGF-beta stimulated, 500 pg/mL final | Potency, µM (highest dose often 46.1 µM), inactives show top-dose activity, negative = inhibition, hits mostly inhibitors | actives 1.2% (n = 410,000) | AID 588855; note: % is set by controls: 0 for no effect and ±100 for the full control effect; nearly all actives have a fitted effect of over 65% in size
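Using HEPG2 CAGA-GFP reporter cells at 1000 cells/well, we pinned test compounds, stimulated with recombinant TGF-beta (500 pg/mL final) and measured total well GFP after 18 h.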
KB-V1 MDR tox: kills drug-selected multidrug resistant KB-V1 cells | Potency, µM (titrated, usually from 46.1 µM), actives largely listed as cytotoxic | AID 1347076 | KB-V1 MDR cells viability, CellTiter-Glo, 72 h | actives 3.4% (n = 400,000); note: % is set by controls: 0 for no effect and ±100 for the full control effect; nearly all actives have a fitted effect of over 60% in size
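Cells of the MDR subline KB-V1 are plated, dosed with compound at multiple concentrations, and incubated 72 h at 37 degrees C; CellTiter-Glo is then added and luminescence read after 10 min.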
S2 tox: cell viability loss in ATXN counter-screen | S2 cells (HEK-293 line with an ATXN2-luciferase reporter) viability, CellTiter-Fluor protease fluorescence, 24 h | AID 651635 | Potency, µM (highest dose often 56.7 µM), actives largely listed as cytotoxic | actives 0.49% (n = 400,000); note: nearly all actives have a fitted effect of over 40% in size
HepG2 viability: counter-screen for TGF-b inhibitors: cytotoxicity in HepG2 cells | HepG2 CAGA-GFP viability, ATP luminescence, 18 h | Potency, µM (titrated, usually from 46.1 µM), for inactives: at the highest dose activity change, negative = cytotoxicity, usual class: cytotoxic | actives 0.76% (n = 410,000)
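HepG2 CAGA-GFP cells (1000/well, DMEM with 1% FBS) received compound, then TGF-beta at 500 pg/mL final, and were incubated 18 hours at 37 degrees C. Viability was read by CellTiter-Glo luminescence. Media-only wells were set as complete cell-killing and DMSO as no toxicity.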
ATXN2 expr inh: ATXN2 expression inhibition; HEK-293 ATXN2-luciferase reporter, luminescence, 24 h; actives 0.72% (n = 360,000); Potency, µM (doses to about 57 µM), for the others: top-dose activity change, negative = inhibition, actives largely listed as inhibitors; note: % is set by controls: 0 for no effect and ±100 for the full control effect; nearly all actives have a fitted effect of over 55% in size
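ATXN2-luciferase reporter cells (luciferase flanked by upstream and downstream ATXN2 gene portions) were treated 24 h at 37 °C with compounds at up to 57 uM. SteadyGlo luminescence gave expression; GF-AFC fluorescence gave viability.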
Active calls of the source: *; i = inactive; ? = inconclusive; . = no result shown. Calls come from the whole dose curve; as a rule, active = well fitted curve in the direction sought with a large enough effect; inconclusive = small, poorly fitted or top-dose-only effect, or another doubt; inactive = no such curve, though single readings can be large; an effect the other way counts as inactive or inconclusive. Potency is the fitted concentration of half-maximal effect.

SMILES	KB-3-1 tox	TGFb SMAD3 inh	KB-V1 MDR tox	S2 tox	HepG2 viability	ATXN2 expr inh
O=C(c1cccc(S(=O)(=O)N2CCOCC2)c1)N1CCN(c2ccccc2)CC1	i	5%	18µM*	i	1%	2%
Cc1ccc(NC(=O)Cn2cccc2)cc1Cl	i	-2%	18µM*	i	-6%	-3%
CC1CCCN(C(=O)CCCn2c(=S)[nH]c3ccccc3c2=O)C1 (stereo not given)	i	-3%	8.2µM*	i	-7%	-5%
Cc1cccc2cc(CN(Cc3ccco3)C(=O)Nc3cccc(C#N)c3)c(Cl)nc12	i	?	12µM*	i	-1%	-4%
CC(=O)Nc1ccc(N/C(N)=N/c2nc(C)cc(C)n2)cc1	i	10%	i	i	0%	13%
O=C(N/N=C/c1cccs1)c1cc(C2CC2)nc2ccccc12	18µM*	-13%	?	i	-34%	?
Cc1c(Cl)cccc1NC(=O)CN1C(=O)COc2ccc(S(=O)(=O)N3CCOCC3)cc21	.	0%	.	.	1%	.
O=[N+]([O-])c1cc(-c2nc(-c3ccccc3)no2)ccc1N1CCOCC1	i	-1%	i	i	-4%	20%
S=C(NCCCN(Cc1ccc(Cl)cc1)c1ccc(Br)cn1)NCc1ccc2nc[nH]c2c1	i	?	i	.	-5%	.
CC1=CC(=O)N(c2ccc(C)cc2)C1c1ccc(Cl)cc1 (stereo not given)	i	1%	i	i	-1%	3%
O=C1CCC(=O)N1c1ccccc1	i	-4%	i	i	26%	-12%
Cc1cccc2c(N3CCCC3)nc(CNS(=O)(=O)c3ccc4ccccc4c3)nc12	.	.	.	i	.	.
CC(C)(C)c1ccc(C(=O)c2c[nH]c(C(=O)NCc3cccnc3)c2)cc1	?	-6%	i	i	-22%	13%
O=C(CN1C(=O)COc2ccc(S(=O)(=O)N3CCOCC3)cc21)NCc1ccc(Cl)cc1	.	?	.	.	-3%	.
O=C(O)CCSc1nc2ccccc2s1	i	10%	i	i	10%	10µM*
O=C(Cc1ccc2c(c1)OCCO2)N1CCN(S(=O)(=O)c2ccccc2C(F)(F)F)CC1	i	?	21µM*	i	-13%	1%
Cc1c(NC(=O)Nc2ccc(Cl)c(C(F)(F)F)c2)c(=O)n(-c2ccccc2)n1C	i	-11%	i	i	1%	7%
Cc1nc(SCc2nc3ccc(C(F)(F)F)cc3[nH]2)c2oc3ccccc3c2n1	16µM*	?	i	?	-55%	?
CN(C)[C@@H]1C(=O)C(C(=O)NCN2CCCC2)=C(O)[C@@]2(O)C(=O)C3=C(O)c4c(O)cccc4[C@@](C)(O)C3C[C@@H]12 (stereo not given in full)	.	.	.	i	.	-12%
O=S(=O)(c1cccs1)N1CCN(CC(O)COc2cc(Cl)ccc2Cl)CC1 (stereo not given)	?	?	8.2µM*	i	-27%	-39%
CCCSc1nnc2c(n1)OC(c1ccc(OCC(=O)O)cc1)Nc1ccccc1-2 (stereo not given)	.	1%	.	.	-25%	.
CN(C)c1cc[n+](CC(=O)Nc2ccc([N+](=O)[O-])cc2Cl)cc1	?	3%	?	i	5%	15%
CCCn1nc([N+](=O)[O-])c(C(C#N)c2nc3ccccc3o2)c(Cl)c1=O (stereo not given)	i	?	i	i	-33%	38%
Cc1ccc(C)c(N2CCN(C(=O)Cn3c(=O)[nH]c4ccsc4c3=O)CC2)c1	i	-11%	21µM*	i	0%	-4%
Cc1ccc(C(=O)Nc2ccc3c(c2)OCO3)cc1	i	-23%	?	i	-21%	-11%
CCOc1ccc(S(=O)(=O)NCCC(=O)N2CC=C(c3ccccc3)CC2)cc1	13µM*	?	?	i	-7%	?
